# Source: PubChem BioAssay
# The list is not random: actives were taken first. Their share in the collection is about 2.2%.
# miR-21 act: qHTS Assay for Modulators of miRNAs and/orActivators of miR-21; Potency, µM (series often up to 38.3 µM), without a hit: at the highest dose activity change, positive = activation, most hits filed as activators; HeLa miR-21 FLuc reporter, luciferase, 48 h; 340,000 tested, under 10 active; AID 2288, 2010;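 also: % of control where 0% means no effect; miR-21 action dims this reporter so a rising signal means less miR-21 action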
#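 Compounds were titrated across several concentrations (up to approximately 40 uM) and incubated 48 hours with HeLa miR-21-FLuc reporter cells (miR-21 target sequence downstream of FLuc, endogenous miR-21). Readout was firefly luciferase luminescence after lytic detection reagent.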
# B2AR arrestin: qHTS assay of beta-arrestin-biased ligands of beta2-adrenergic receptor. beta-arrestin recruitment to beta2AR, cell-based reporter. Potency, µM (doses to about 46.1 µM), for the others: at the highest dose activation, hits mostly activators. 330,000 compounds, 0.02% hits. AID 492947, 2010;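 also: potency is read from the fitted curve at half-maximal effect; 0% = DMSO controls and full agonism = EC100 isoproterenol or metaproterenol; nearly all actives have a fitted effect of over 65% in size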
# Target sequence (P07550 whole entry, looked up): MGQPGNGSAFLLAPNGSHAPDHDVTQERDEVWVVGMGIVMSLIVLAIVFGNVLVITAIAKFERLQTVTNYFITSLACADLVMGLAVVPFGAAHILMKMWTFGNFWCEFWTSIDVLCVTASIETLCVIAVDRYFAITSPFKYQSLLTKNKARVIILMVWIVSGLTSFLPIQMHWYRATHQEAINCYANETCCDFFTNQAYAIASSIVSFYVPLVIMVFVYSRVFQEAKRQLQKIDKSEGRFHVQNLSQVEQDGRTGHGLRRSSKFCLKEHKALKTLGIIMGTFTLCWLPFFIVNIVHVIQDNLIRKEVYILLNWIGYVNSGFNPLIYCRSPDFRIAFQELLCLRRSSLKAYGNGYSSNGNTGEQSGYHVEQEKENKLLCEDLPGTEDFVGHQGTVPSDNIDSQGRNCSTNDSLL
# Nrf2 ARE act: qHTS of Nrf2 Activators | AREc32 ARE-luciferase reporter (MCF7-derived line), luminescence, 24 h | Potency, µM (doses to about 46.1 µM), without a hit: at the highest dose activation, actives largely listed as activators | 410,000 compounds, 0.31% hits | AID 624171, 2012; also: potency is read from the fitted curve at half-maximal effect; % of control where 0% means no effect; nearly all actives have a fitted effect of over 65% in size
#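 Nrf2 activation is followed as ARE-luciferase induction in the AREc32 line after one day of compound treatment; luminescence is read with Steady-Glo.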
# A549 viability: Nrf2 qHTS screen for inhibitors: counterscreen for cytotoxicity. 390,000 compounds, 0.16% hits. Potency, µM (doses to about 46 µM), without a hit: at the top dose activity change, negative = cytotoxicity, actives largely listed as inhibitors. A549 ARE-Fluc cells, CellTiter-Fluor viability, 18-24 h. AID 504648, 2011; also: potency is read from the fitted curve at half-maximal effect; % is scaled to controls: 0 for no effect and ±100 for the full control effect
#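 A549 ARE-Fluc cells in 5% FBS OPTI-MEM, 5000 cells/well, rested 2 h then exposed to compounds in concentration-response for 18-24 h at 37 °C. Viability by CellTiter-Fluor fluorescence (Ex 405/Em 525) after 30 min; luciferase luminescence (BugLite, 15 min, RT) read afterwards.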
# Nrf2 block: Nrf2 qHTS screen for inhibitors; A549 ARE-Fluc reporter, luciferase luminescence, 18-24 h; Potency, µM (doses to about 46 µM), for inactives: top-dose activity change, negative = inhibition, actives largely listed as inhibitors; 360,000 compounds, 2.1% hits; also: potency is read from the fitted curve at half-maximal effect; % is scaled to controls: 0 for no effect and ±100 for the full control effect; nearly all actives have a fitted effect of over 60% in size
#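 Nrf2 function is reported as luminescence of an ARE-controlled luciferase in A549 cells. Compounds were tested at several concentrations, and a CellTiter-Fluor read on the same wells flagged cytotoxicity.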
# Numbers without * were called inactive; ? = inconclusive; . = no result given. Calls follow the shape of the dose curve; as a rule, active = well fitted curve in the direction sought with a large enough effect; inconclusive = small, poorly fitted or top-dose-only effect, or another doubt; inactive = no such curve, though single readings can be large; an effect the other way counts as inactive or inconclusive.
SMILES,miR-21 act,B2AR arrestin,Nrf2 ARE act,A549 viability,Nrf2 block
CCNc1c(C(=O)O)ccc2c1C(=O)c1ccccc1C2=O,-3.0%,-1.0%,-0.2%,-28.9%,?
CCCNC(=O)Cn1c(SCc2ccccc2C)nc2ccncc21,.,.,.,-1.8%,13.6%
CCOC(=O)Cc1ccc(NC(=O)N(Cc2ccc(OC)cc2)C2CCN(C(C)=O)CC2)cc1,-6.1%,.,-1.0%,-4.6%,32.6%
FC(F)(F)c1ccc(N2CCN(c3cc(-c4ccccc4)nc4ncnn34)CC2)nc1,-5.4%,0.4%,6.0%,?,14.6µM*
COc1cccc(-c2nc(SCC(=O)NCC3CCCO3)c(-c3ccc(Cl)cc3)[nH]2)c1 (stereo unspecified),21.9%,.,7.5%,-16.6%,?
Cc1ccc(-c2csc3ncnc(Sc4nnc(CN5CCCCCC5=O)o4)c23)cc1,?,0.2%,?,?,14.6µM*
CCOC(=O)c1csc(-c2sccc2Br)n1,-60.8%,0.6%,14.1µM*,-3.0%,?
COc1ccc(-n2c(C)nc3c(cnn3-c3ccc(Cl)cc3)c2=O)cc1,-2.3%,0.0%,0.0%,-18.6%,?
C=CCOc1ccccc1CN(C(=O)CCl)c1ccc2c(c1)OCO2,28.0%,0.3%,22.4µM*,1.6%,3.8%
O=C(c1ccc(S(=O)(=O)NCC2CCCO2)cc1)N1CCN(c2ccccc2F)CC1 (stereo unspecified),10.2%,0.2%,-0.9%,0.5%,-7.4%
O=C1c2ccccc2C(=O)N1c1ncccc1O,.,.,.,7.8%,3.3%
CCN(CC)Cc1c(NC(=O)c2ccccc2)sc(C)c1C,-38.3%,0.1%,11.2µM*,12.0%,20.5%
O=C(CC1(O)C(=O)Nc2cc(Cl)cc(Cl)c21)c1ccccc1O (stereo unspecified),-0.5%,0.3%,15.8µM*,-13.1%,-27.1%
CCOC(=O)C1CCCN(c2c(C(=O)c3ccc(C)cc3)cnc3ccc(OCC)cc23)C1 (stereo unspecified),12.3%,.,0.3%,?,23.1µM*
COc1ccc(C2/C=C\CN(Cc3ccccc3)C(C)C(=O)N2Cc2ccc(F)cc2)cc1 (stereo unspecified),.,.,.,3.4%,?
COc1ccccc1C(=O)Nc1ccc(S(=O)(=O)N2CCC(C)CC2)cc1,7.1%,-0.6%,-0.1%,-17.4%,23.1µM*
CCn1c(SCC(=O)N/N=C/c2c[nH]c3ccccc23)nnc1-c1ccc(C(C)(C)C)cc1,23.0%,-1.7%,0.0%,?,16.4µM*
O=S(=O)(/C(=C\c1ccc(C(F)(F)F)cc1)c1nc2ccccc2[nH]1)c1ccccc1,.,.,-2.6%,?,16.4µM*
COC(=O)c1ccsc1NC(=O)CCS(=O)(=O)c1ccc(Cl)cc1,.,-0.2%,15.8µM*,-1.8%,3.3%
CCN(C(=O)COC(=O)C1CCC(C(C)(C)C)CC1)c1c(N)n(Cc2ccccc2)c(=O)[nH]c1=O (stereo unspecified),.,.,0.0%,-20.4%,13µM*
CC(=O)Nc1nonc1-c1nnc(SCC(=O)Nc2cccc(F)c2)n1-c1ccccc1,-3.3%,.,-0.1%,-7.8%,-3.9%
COC(=O)c1ccc(COc2ccccc2/C=C/C(=O)c2ccc(OCC(=O)O)cc2)cc1,-7.9%,0.3%,17.8µM*,-1.0%,1.9%
Cc1cccc(-c2nc(CSCC(=O)N3CCN(c4ccccc4)CC3)c(C)o2)c1,18.5%,.,0.0%,-10.1%,23.1µM*
Cc1ccccc1C(=O)Nc1cccc(OCc2cc(=O)n3cccc(C)c3n2)c1,-9.2%,.,-0.2%,12.3%,.
Cc1ccoc1C(=O)Nc1ccc(CC(=O)O)cc1,?,-0.2%,-2.2%,-8.2%,1.03µM*
SMILES,miR-21 act,B2AR arrestin,Nrf2 ARE act,A549 viability,Nrf2 block
Cc1ccc(SCc2nc(-c3ccc(C(=O)NCc4ccc(Cl)cc4)cc3)oc2C)cc1,0.0%,.,0.2%,-16.1%,27.4%
CCOc1ccc(NS(=O)(=O)c2ccc3[nH]c4c(c3c2)CCCCC4)cc1,10.1%,.,-1.7%,-2.0%,?
COc1ccccc1C(=O)Nc1ccc(S(=O)(=O)N2CCCCC2c2cccnc2)cc1 (stereo unspecified),22.2%,0.2%,1.3%,-19.6%,16.4µM*
COc1ccccc1C(=O)COC(=O)c1cccs1,.,-0.9%,8.91µM*,-8.5%,?
FC(F)(F)c1cc(-c2ccco2)nc(NCc2ccco2)n1,-5.0%,-0.6%,10µM*,-1.2%,5.6%
c1ccc(N2CCN(c3c4c(nc5ncnn35)CCC4)CC2)cc1,-10.7%,-0.2%,0.0%,-13.6%,11.6µM*
CC1(C)Cc2c(sc3c2c(N)nc(=S)n3Cc2ccccc2)CO1,-3.3%,-0.1%,.,.,.
O=C(c1ccc2c(c1)OCCO2)N(Cc1cccnc1)c1nc2c(F)cccc2s1,12.9%,.,-1.0%,-15.7%,.
Cc1ccc(-c2csc(=S)n2CC(=O)OCC(=O)NC(C)C(C)C)cc1 (stereo unspecified),-0.5%,-0.6%,3.1%,-2.7%,-23.0%
CCn1c(C(=O)N2CCC(C(=O)N3CCN(c4cccc(C)c4C)CC3)CC2)cc2sccc21,28.7%,.,-2.1%,-19.8%,20.6µM*
CCCCC(=O)NC(c1ccccc1OC)c1ccc2cccnc2c1O (stereo unspecified),?,3.4%,-0.2%,-25.1%,20.6µM*
CCSc1nc(-c2ccc(Cl)cc2)nc2c1Cc1c(CO)cnc(C)c1O2,-2.5%,.,2.3%,0.8%,?
CCN(CC)CCNC(=S)Nc1ccc2nc(N3CCCC3)cc(C)c2c1,18.5%,-0.4%,9.0%,5.8µM*,1.5%
CC(=O)[C@@]1(O)CC[C@H]2[C@@H]3CCC4=CC(=O)CC[C@]4(C)[C@H]3CC[C@@]21C,-3.3%,-0.1%,-1.3%,-0.2%,-14.4%
COc1ccccc1CNC(=O)CCCn1c(=O)c2cccn2c2ccccc21,-5.7%,.,4.5%,-19.6%,?
O=C(CSc1ncc(-c2ccccc2)[nH]1)Nc1cccc(Br)c1,-20.4%,.,3.0%,19.4%,?
COc1ccc(NC(=O)c2ccc(-c3nc(CSc4ccc(C)cc4)c(C)o3)cc2)cc1Cl,0.5%,.,0.1%,-13.0%,23.1µM*
CCn1c(SCC(=O)c2c[nH]c3ccccc23)nnc1-c1cccs1,4.5%,0.4%,11.2µM*,-10.2%,-16.0%
Nc1ccc(O)c2c1C(=O)c1ccccc1C2=O,-11.5%,0.6%,6.2%,?,-17.7%
CCOC(=O)C1=C(Cc2ccc(F)cc2)C(=O)c2ccccc2C1=O,?,-1.0%,9.3%,16.4µM*,.
COc1ccc(-n2c(-c3ccc(Br)cc3)c[n+]3c2CCCCC3)cc1,?,-0.2%,2.5%,-2.2%,?
